Our source for the growth values is PubChem BioAssay (NCI).

This is part of a sample that, as a whole, favours compounds with a hit. Of some 83,000 tested, about 20% had one in any assay.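 Interpretation: 100, growth as untreated; towards 0, rising growth inhibition; 0, no net growth; 0 to -100, cell death. Compounds scoring below 10 were considered active.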 Values without a mark were called inactive. The source made the active and inactive calls.

Test systems include SR leukemia; RPMI-8226 leukemia; OVCAR-8 ovarian; OVCAR-5 ovarian; OVCAR-4 ovarian; SK-OV-3 ovarian; IGROV1 ovarian; OVCAR-3 ovarian; HS 578T breast; NCI/ADR-RES ovarian.
Common to all, as to experiment: NCI-60 one-dose screen, 48 h (100 = growth as untreated, 0 = no growth, -100 = all killed)
Settings in all cases: 10 µM unless noted

For `COCCOc1cc2ncnc(N3CCN(c4cc(S(C)(=O)=O)c(C)cc4Cl)CC3)c2cc1OCCOC`, the growth was 77% in the experiment with SR leukemia; 76% in the experiment on RPMI-8226 leukemia; 83.2% in the experiment on OVCAR-8 ovarian; 109% in the experiment with OVCAR-5 ovarian; 103% in the experiment on OVCAR-4 ovarian; 105% with SK-OV-3 ovarian. Besides, the growth is 98% in the experiment on IGROV1 ovarian, 96.1% in the experiment on OVCAR-3 ovarian, 90.6% in the experiment on HS 578T breast and 83.2% in the experiment on NCI/ADR-RES ovarian.
Regarding `CCC(C(=O)[C@@H](C)[C@@H](O)[C@H](C)[C@@H]1O[C@@H]([C@@H](CC)C(=O)ONC(=O)c2ccccc2)CC[C@@H]1C)[C@H]1O[C@]2(C=CC(=O)[C@]3(CC[C@@](C)([C@H]4CC[C@](O)(CC)[C@H](C)O4)O3)O2)[C@H](C)C[C@@H]1C` (stereo not given in full), the growth in the experiment with SR leukemia was -22.5% (active); in the experiment on RPMI-8226 leukemia, 7.88% (active); in the experiment on OVCAR-8 ovarian, 12.2%; with OVCAR-5 ovarian, -4.48% (active); in the experiment with OVCAR-4 ovarian, 35.6%; in the experiment on SK-OV-3 ovarian, 95.2%. Besides, the growth was -76.2% (active) in the experiment on IGROV1 ovarian, -71.1% (active) in the experiment with OVCAR-3 ovarian, -2.36% (active) with HS 578T breast and 12.1% in the experiment with NCI/ADR-RES ovarian.
For the molecule `O=C1C(Cl)=C(NCCCCCCNC2=C(Cl)C(=O)c3ccccc3C2=O)C(=O)c2ccccc21`, the growth in the experiment with SR leukemia was 88%; in the experiment with RPMI-8226 leukemia, 85.2%; in the experiment with OVCAR-8 ovarian it was 77.6%; with OVCAR-5 ovarian, 110%; with OVCAR-4 ovarian it was 22.5%; in the experiment on SK-OV-3 ovarian, 98%. Besides, the growth in the experiment with IGROV1 ovarian is 38.2%; in the experiment on OVCAR-3 ovarian, 47.3%; in the experiment on HS 578T breast, 89.3%; in the experiment on NCI/ADR-RES ovarian, 93.5%.
Turning to `Clc1ccc(/C=N\N=C\c2ccc(Cl)c(Cl)c2)cc1Cl`, the growth in the experiment on SR leukemia was 103%; in the experiment with RPMI-8226 leukemia, 102%; in the experiment on OVCAR-8 ovarian it was 85.7%; in the experiment on OVCAR-5 ovarian, 66.9%; in the experiment with OVCAR-4 ovarian, 97.9%; in the experiment with SK-OV-3 ovarian, 87.4%. Besides, the growth with IGROV1 ovarian was 79.5%; in the experiment on OVCAR-3 ovarian, 119%; in the experiment with HS 578T breast it was 106%; with NCI/ADR-RES ovarian it was 77.3%.
On to `COc1c(B(O)O)cccc1-c1cc(C)c2c(ccc3[nH]ncc32)n1`, for which the growth in the experiment on SR leukemia was 27.5%; in the experiment on RPMI-8226 leukemia, 68.7%; in the experiment with OVCAR-8 ovarian, 64.1%; in the experiment on OVCAR-5 ovarian, 72.1%; with OVCAR-4 ovarian it was 122%; in the experiment on SK-OV-3 ovarian it was 59.3%. In addition, the growth is 59.1% in the experiment on IGROV1 ovarian, 113% with OVCAR-3 ovarian, 8.78% (active) with HS 578T breast and 83.3% with NCI/ADR-RES ovarian.
Consider `C=C(C)[C@@H]1CCC[C@]2(COS(=O)(=O)c3ccc(C)cc3)CC[C@]3(C)[C@@H](CC[C@@H]4[C@@]5(C)CCCNC(C)(C)[C@@H]5CC[C@]43C)[C@@H]12`, for which the growth was -46.1% (active) in the experiment on SR leukemia; -14.8% (active) in the experiment on RPMI-8226 leukemia; -77.6% (active) in the experiment with OVCAR-8 ovarian; 63.3% in the experiment with OVCAR-5 ovarian; -64.4% (active) with OVCAR-4 ovarian; 98.7% in the experiment on SK-OV-3 ovarian. Moreover, the growth in the experiment with IGROV1 ovarian was -87.1% (active); in the experiment with OVCAR-3 ovarian, -87.7% (active); with HS 578T breast it was 61.4%; in the experiment with NCI/ADR-RES ovarian it was -3.42% (active).
Take `CCC(=O)Oc1ccc(-c2ccccc2)cc1Br`: the growth in the experiment with SR leukemia was 107%; with RPMI-8226 leukemia, 104%; in the experiment with OVCAR-8 ovarian, 106%; in the experiment on OVCAR-5 ovarian it was 104%; with OVCAR-4 ovarian, 105%; with SK-OV-3 ovarian, 120%. Moreover, the growth with IGROV1 ovarian is 112%; in the experiment on OVCAR-3 ovarian, 114%; in the experiment with HS 578T breast, 115%; in the experiment with NCI/ADR-RES ovarian it was 110%.
Turning to `COc1ccc(/C=N/C2=C(C#N)C(c3ccccc3)c3ccc4ccccc4c3O2)cc1` (stereo not given), the growth with SR leukemia was 23.6%; in the experiment on RPMI-8226 leukemia it was 8.19% (active); in the experiment with OVCAR-8 ovarian, 14.1%; in the experiment with OVCAR-5 ovarian, 26.7%; with OVCAR-4 ovarian, 56.6%; in the experiment with SK-OV-3 ovarian, 21.6%. Further, the growth with IGROV1 ovarian is 26.2%; in the experiment on OVCAR-3 ovarian, 2.08% (active); with HS 578T breast, 29.8%; in the experiment with NCI/ADR-RES ovarian, 4.68% (active).
Take `CCC(=C(c1ccc(OCCN2CCCCC2)cc1)c1ccc(OCCN2CCCCC2)cc1)c1ccc(Cl)cc1`: the growth in the experiment with SR leukemia is -49% (active); with RPMI-8226 leukemia, -59.8% (active); in the experiment with OVCAR-8 ovarian, -75.4% (active); in the experiment with OVCAR-5 ovarian, -95.4% (active); in the experiment with OVCAR-4 ovarian, -90.2% (active); in the experiment on SK-OV-3 ovarian, -85.7% (active). Further, the growth in the experiment on IGROV1 ovarian is -87.9% (active); in the experiment with OVCAR-3 ovarian, -83.9% (active); in the experiment with HS 578T breast, -77.1% (active); in the experiment on NCI/ADR-RES ovarian, -84.6% (active).
Consider `O=C1c2ccccc2-c2c1c1c(=O)[nH]c3ccccc3c1n2Cc1ccccc1`, for which the growth with SR leukemia is 55.4%; with RPMI-8226 leukemia, 80.3%; with OVCAR-8 ovarian, 63.2%; in the experiment on OVCAR-5 ovarian it was 56.5%; in the experiment with OVCAR-4 ovarian, 35%; in the experiment with SK-OV-3 ovarian, 76.3%. Also, the growth with IGROV1 ovarian is 71.5%; in the experiment with OVCAR-3 ovarian, 77.2%; in the experiment with HS 578T breast, -15% (active); in the experiment on NCI/ADR-RES ovarian, 67.9%.
Regarding `c1ccc2cc(C[n+]3ccn(CCCCCCCCCCn4cc[n+](Cc5ccc6ccccc6c5)c4)c3)ccc2c1`, the growth with SR leukemia is -45.2% (active); with RPMI-8226 leukemia it was 9.87% (active); in the experiment with OVCAR-8 ovarian, 11.1%; in the experiment with OVCAR-5 ovarian, 12.8%; in the experiment on OVCAR-4 ovarian it was 12.5%; in the experiment on SK-OV-3 ovarian, -17.1% (active). Further, the growth was -26.1% (active) in the experiment with IGROV1 ovarian, 4.99% (active) in the experiment on OVCAR-3 ovarian, -1.11% (active) with HS 578T breast and 99.5% in the experiment with NCI/ADR-RES ovarian.
With `CC(C)c1ccc(Cc2cnc(NC(=O)c3cc(Br)cs3)s2)cc1`, the growth in the experiment with SR leukemia is 16.8%; with RPMI-8226 leukemia, 22.6%; with OVCAR-8 ovarian, 35.5%; in the experiment on OVCAR-5 ovarian, 53.7%; with OVCAR-4 ovarian, 54.3%; with SK-OV-3 ovarian it was 28.6%. Further, the growth is 38% in the experiment with IGROV1 ovarian, 15.6% with OVCAR-3 ovarian, 19.8% in the experiment on HS 578T breast and 6.8% (active) in the experiment with NCI/ADR-RES ovarian.
In the case of `COc1ccc(/C=C(\C#N)n2nnc3cc(F)c(F)cc32)cc1`, the growth in the experiment on SR leukemia was 12.9%; in the experiment on RPMI-8226 leukemia, 70.5%; with OVCAR-8 ovarian, 70.1%; in the experiment on OVCAR-5 ovarian, 56.3%; with OVCAR-4 ovarian, 74%; in the experiment with SK-OV-3 ovarian, 69.6%. In addition, the growth in the experiment on IGROV1 ovarian is 39.7%; with OVCAR-3 ovarian, 21.5%; in the experiment on HS 578T breast, 92.1%; in the experiment with NCI/ADR-RES ovarian it was 19.6%.
